# Tested on: FXR:RXRa (NR concentration 270 nM, RXRa partner concentration 90 nM)
# Experiment: PBM binding z-score (relative to random genomic background probes); higher = stronger binding; sequences stand for … in GC…GCGATTGACAGCGTAGAATGAAGG
# Method in brief: (§1)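 Ligand-free nuclear receptor dimers were applied to custom Agilent 4×180K protein-binding microarrays whose double-stranded probes carried direct-repeat seeds, single-nucleotide variants, half-site ablations and random human genomic background sequences in 34-nt variable regions. Incubation lasted 1 h. Binding z-scores were computed against the random background probes from regression-normalized fluorescence.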
row,Sequence,PBM binding z-score
1,CGAACTAGGTCACCAGGACAGTAAAGAGGTTGGA,4.28
2,ATATGTAGGATATCGGGTCATTCAGTTTGCGCAT,1.64
3,ATACGTAGGTTACATCCGGGTCATTCAGGCTATG,2.32
4,ATATGGAGGTTAGGGTCATTCAGAAAGTAGGGAA,5.28
5,ATATGTAGGTTAGGGTCATTCACAAAGTAGGGAA,4.56
6,TAGCCTAGGTCATTCAGGGGGCAGTATAGAAAGC,5.76
7,CGAGCTAGGTCACCAGGACAGTGAAGAGGTTGGA,3.66
8,CGAACTAGGCCAAAGGACAGTGAAAGGCGACGTA,-0.669
9,CGAACTAGGTCACCACGACAGTGAAGAGGTTGGA,4.13
10,CGTCCAAGGTCAATGCAAGGTCAGTGAAAGCATT,7.23
11,CGAACCAGGTCACCAGGACAGTGAAGAGGTTGGA,5.33
12,CCTAGTTGGTCAAGGTAACACACGCTATAGGTAC,0.638
13,ATATGTAGGTTACATCCGAGTCATTCAGGCTATG,0.413
14,ATATGAAGGTTATCGGGTCATTCAGTTTGCGCAT,4.04
15,ATATGTAGGTTACATCGGGGTCATTCAGGCTATG,4.88
16,CTCGAAAGGTCGGTTGAGGTGAGTAAACGGATAA,2.7
17,CGAACTAGGTAAAAGGACAGTGAAAGGCGACGTA,-0.23
18,CGTCAAAGTTCAACTAAGTTAACGTAAAGCACGC,7.25
19,ATATGTGGGTTAGGGTCATTCAGAAAGTAGGGAA,5.21
20,CCGACGGGGGCAAGGTTACCATAACGCACAGCCA,3.14

row,Sequence,PBM binding z-score
1,CTCGAAAGGTCGTCCTCAGGTGAGTATACCAAAC,4.94
2,ATTTGTAGGTTATCGGGTCATTCAGTTTGCGCAT,3.62
3,TCTGCTAGGTCAGGTGGTCAGCTAACGAGCTGCC,1.39
4,CGAACTTGGTCACCAGGACAGTGAAGAGGTTGGA,0.102
5,CGAACTAGGTGACCAGGACAGTGAAGAGGTTGGA,-0.0348
6,CCTACTGGGCCAAGGTCATTGCTCAGTCAAAGCA,3.09
7,CGTCCAAGGTAAGAGAGGTCAGTGAATGCCGAGT,1.6
8,CGAACTAGGTCACCAGGACAGAGAAGAGGTTGGA,4.19
9,CCTACTGGGCCAAAGGTCAGTGATTCCAATGCTC,2.78
10,TGAATGAGGTCAAAGATCAGGGAACGTGGCGTCG,7.57
11,CCTTACGGGTCACTCCATGTTATAGCATCGGAGT,4.2
12,CGAACTAGGTCACCAGGACAGTGGAGAGGTTGGA,4.02
13,CGAATTAGGTCACCAGGACAGTGAAGAGGTTGGA,4.43
14,GATACAGGGTGAAGGCCAGAGTACGCGTATTGAT,-0.425
15,CGAACTAGGTCATCAGGACAGTGAAGAGGTTGGA,4.1
16,AGTCAGAGTTCATCTAGGTAACGTAAGATATGCT,6.74
17,CCTACTGGGCCATTCAGAGGTCATTGATCATATG,2.92
18,CCTTACGGGTCAAGGTAATAGCACGGGTGGTACG,5.58
19,CCTTACGGGTCAAGGTTATCGCACGGGTGGTACG,6.04

# Tested on: LXRa:RXRa (NR concentration 270 nM, RXRa partner concentration 90 nM)
# Experiment: as above
# Method in brief: as §1
row,Sequence,PBM binding z-score
1,CGAACTAGGTCACCAGGACAGTAAAGAGGTTGGA,2.44
2,ATATGTAGGATATCGGGTCATTCAGTTTGCGCAT,1.98
3,ATACGTAGGTTACATCCGGGTCATTCAGGCTATG,4.39
4,ATATGGAGGTTAGGGTCATTCAGAAAGTAGGGAA,4.25
5,ATATGTAGGTTAGGGTCATTCACAAAGTAGGGAA,4.43
6,TAGCCTAGGTCATTCAGGGGGCAGTATAGAAAGC,4.78
7,CGAGCTAGGTCACCAGGACAGTGAAGAGGTTGGA,2.28
8,CGAACTAGGCCAAAGGACAGTGAAAGGCGACGTA,-0.893
9,CGAACTAGGTCACCACGACAGTGAAGAGGTTGGA,2.41
10,CGTCCAAGGTCAATGCAAGGTCAGTGAAAGCATT,5.69
11,CGAACCAGGTCACCAGGACAGTGAAGAGGTTGGA,3.4
12,CCTAGTTGGTCAAGGTAACACACGCTATAGGTAC,0.459
13,ATATGTAGGTTACATCCGAGTCATTCAGGCTATG,1.95
14,ATATGAAGGTTATCGGGTCATTCAGTTTGCGCAT,3.38
15,ATATGTAGGTTACATCGGGGTCATTCAGGCTATG,5.89
16,CTCGAAAGGTCGGTTGAGGTGAGTAAACGGATAA,1.73
17,CGAACTAGGTAAAAGGACAGTGAAAGGCGACGTA,-0.378
18,CGTCAAAGTTCAACTAAGTTAACGTAAAGCACGC,5.95
19,ATATGTGGGTTAGGGTCATTCAGAAAGTAGGGAA,4.67
20,CCGACGGGGGCAAGGTTACCATAACGCACAGCCA,3.01

row,Sequence,PBM binding z-score
1,CTCGAAAGGTCGTCCTCAGGTGAGTATACCAAAC,3.75
2,ATTTGTAGGTTATCGGGTCATTCAGTTTGCGCAT,4.05
3,TCTGCTAGGTCAGGTGGTCAGCTAACGAGCTGCC,0.774
4,CGAACTTGGTCACCAGGACAGTGAAGAGGTTGGA,-0.231
5,CGAACTAGGTGACCAGGACAGTGAAGAGGTTGGA,-0.436
6,CCTACTGGGCCAAGGTCATTGCTCAGTCAAAGCA,3.01
7,CGTCCAAGGTAAGAGAGGTCAGTGAATGCCGAGT,2.42
8,CGAACTAGGTCACCAGGACAGAGAAGAGGTTGGA,2.59
9,CCTACTGGGCCAAAGGTCAGTGATTCCAATGCTC,2.95
10,TGAATGAGGTCAAAGATCAGGGAACGTGGCGTCG,6.26
11,CCTTACGGGTCACTCCATGTTATAGCATCGGAGT,4.36
12,CGAACTAGGTCACCAGGACAGTGGAGAGGTTGGA,2.46
13,CGAATTAGGTCACCAGGACAGTGAAGAGGTTGGA,2.73
14,GATACAGGGTGAAGGCCAGAGTACGCGTATTGAT,-0.357
15,CGAACTAGGTCATCAGGACAGTGAAGAGGTTGGA,2.56
16,AGTCAGAGTTCATCTAGGTAACGTAAGATATGCT,5.36
17,CCTACTGGGCCATTCAGAGGTCATTGATCATATG,4.32
18,CCTTACGGGTCAAGGTAATAGCACGGGTGGTACG,3.16
19,CCTTACGGGTCAAGGTTATCGCACGGGTGGTACG,3.62

# Source: the supplement of paper PMC6555819
